This note sets out measurements from PubChem BioAssay (NCATS).

Records with an inconclusive call do not appear. Entries that show only a call come without a potency. Active and inactive are the calls of the source. Calls follow the shape of the dose curve; as a rule, active = well fitted cell-killing curve with a large enough effect; inconclusive = small, poorly fitted or top-dose-only effect; inactive = no such curve, though single readings can be large or run the other way.
Potency is read from the fitted curve at half-maximal effect.

This test is described as follows: Cell Viability - LYMP2-001 (AID 921). Also: nearly all actives have a fitted effect of over 70% in size. Particulars: LYMP2-001 lymphoblastoid cell viability; series mostly up to 92.2 µM. An excerpt:
NIH Chemical Genomics Center [NCGC]
NIH Molecular Libraries Screening Centers Network [MLSCN]
National Institutes of Environmental Health Sciences [NIEHS]
National Toxicology Program [NTP]
We have developed a 1536-well cell-based assay for quantitative high throughput screening (qHTS) against a number of cell lines to determine in vitro cytotoxicity of small molecules. This particular assay uses a human lymphoblastoid cell line (LYMP2-001) purchased from Coriell Institute for Medical Research.
NCGC Assay Protocol Summary:
The CellTiter-Glo luminescent cell viability assay (Promega) is a homogeneous method to measure the number of viable cells in culture. The end point readout of this assay is based on quantitation of intracellular ATP, an indicator of metabolic activity, using the luciferase reaction. Luciferase catalyzes the oxidation of beetle Luciferin to oxyluciferin and light in the presence of ATP. The luminescent signal is proportional to amount of ATP present.
Using the CellTiter-Glo luminescent cell viability assay, the amount of cellular ATP was measured in the lymphoblastoid cell line with complete culture medium following compound treatment for 24 hours. The assay was performed in opaque white Kalypsys 1536-well plates. In the screen, tetraoctylammonium bromide was used as positive control. Library compounds were measured for their ability to cause acute toxicity in the cell line, as reflected by a decrease in intracellular ATP levels, in a concentration-dependent manner. […] AC50 values were determined from concentration-response data modeled with the standard Hill equation.
qHTS protocol for CellTiter Glo lymphoblastoid cellular assay
[Step] [Parameter] [Value] [Description]
1. Reagent; 5 uL; 2500 lymphoblastoid cells/well
2. Time; 5 hr; 37 C incubation
4. Controls; 23 nL; Tetraoctylammonium bromide 6.4pM to 92 uM
5. Time; 24 hr; 37 C incubation
6. Reagent; 5 uL; CellTiter Glo reagent
7. Time; 30 min; Room Temperature
8. Detection; Luminescence; Viewlux plate reader
Keywords: cell viability, cytotoxicity, lymphoblastoid cell line, luminescence, NTPHTS, NTPHTS_NCGC, NIEHS, DSSTox, MLSMR, MLSCN, NIH Roadmap, qHTS, NCGC
Take `CCOC(C)=O`: the Potency entry was “inactive”. As to `O=C(O)CCC(=O)C(=O)O`, the Potency result was “inactive”. As for `O=CCCCC=O`, the figure is 15.8 µM (active). As for `O=S(=O)(O)O`, the Potency result is “inactive”. As for `Cc1ccccc1`, the entry is “inactive”. As for `CC1=C2[C@@H]([C@H](C)CC[C@H]2/C=C(\C)C(=O)O)[C@H](O)C1`, the Potency entry is “inactive”. Consider `CCCCCCCC/C=C\CCCCCCCC(=O)O`, for which the Potency result is “inactive”. Regarding `CC(O)CO` (centres undefined), the Potency entry is “inactive”. In the case of `CCOc1ccc2c(c1)C(C)=CC(C)(C)N2`, the Potency result was “inactive”. As for `CC(C)=O`, the entry is “inactive”; as for `Nc1ccn([C@H]2CS[C@@H](CO)O2)c(=O)n1`, “inactive”; as for `IC(I)I`, “inactive”. With `CCCCCCCC(=O)O`, the Potency entry is “inactive”.

For the compound `CCCCC/C=C\C/C=C\CCCCCCCC(=O)O`, the Potency result was “inactive”.
